About 83,000 compounds went through this panel and 20% of them were active in at least one assay; those are over-represented in the sample as a whole.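 Percent growth is the endpoint: 0 to 100 indicates growth inhibition (40 means 60% inhibition), 0 means no net growth, and negative values indicate cell death.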 Values without a mark were called inactive. Active and inactive are the calls of the source. Rule for the calls: active = growth percent below 10; inactive = the rest.
What was measured:
Assay in all cases: NCI-60 one-dose screen, 48 h (100 = growth as untreated, 0 = no growth, -100 = all killed)
NCI-H23 lung = conditions: 10 µM unless noted
NCI-H226 lung = conditions: 10 µM unless noted
NCI-H322M lung = conditions: 10 µM unless noted
HOP-62 NSCLC = conditions: 10 µM unless noted
NCI-H460 lung = conditions: 10 µM unless noted
HOP-92 NSCLC = conditions: 10 µM unless noted
NCI-H522 lung = conditions: 10 µM unless noted
A549/ATCC NSCLC = conditions: 10 µM unless noted
786-0 renal = conditions: 10 µM unless noted
COLO 205 colon = conditions: 10 µM unless noted
DU-145 prostate = conditions: 10 µM unless noted
K-562 leukemia = conditions: 10 µM unless noted
MDA-MB-231 breast = conditions: 10 µM unless noted
RXF 393 renal = conditions: 10 µM unless noted
SF-268 CNS = conditions: 10 µM unless noted
SF-295 CNS = conditions: 10 µM unless noted
SF-539 CNS = conditions: 10 µM unless noted
UACC-257 melanoma = conditions: 10 µM
M14 melanoma = conditions: 10 µM unless noted
MALME-3M melanoma = conditions: 10 µM unless noted

SMILES | growth (NCI-H23 lung) | growth (NCI-H226 lung) | growth (NCI-H322M lung) | growth (HOP-62 NSCLC) | growth (NCI-H460 lung) | growth (HOP-92 NSCLC) | growth (NCI-H522 lung) | growth (A549/ATCC NSCLC) | growth (786-0 renal) | growth (COLO 205 colon) | growth (DU-145 prostate) | growth (K-562 leukemia) | growth (MDA-MB-231 breast) | growth (RXF 393 renal) | growth (SF-268 CNS) | growth (SF-295 CNS) | growth (SF-539 CNS) | growth (UACC-257 melanoma) | growth (M14 melanoma) | growth (MALME-3M melanoma)
COc1ccc(C2=NN(c3ccc(S(N)(=O)=O)cc3)C(c3cn(-c4ccccc4)nc3-c3ccc(Cl)cc3)C2)cc1 (centres undefined) | 93.9% | 101% | 94.4% | 95.3% | 89% | 110% | 71.1% | 74.6% | 105% | 93.7% | 95.2% | 66.9% | 93.5% | 97.3% | 85.6% | 93.1% | 102% | 95.4% | 83.9% | –
O=S(=O)(NCCCNc1nccc(-c2c(-c3ccc(O)cc3)nc3sccn23)n1)c1ccc(F)cc1 | 1.81% (active) | 3.13% (active) | 17.6% | 10% | 1.37% (active) | 12.3% | -1.49% (active) | 15.9% | 16.4% | 1.03% (active) | 10.6% | 7.51% (active) | 7.09% (active) | -12.7% (active) | 17.8% | -34.9% (active) | 0.696% (active) | 4.9% (active) | – | –
COc1cc(/C=C2\CCCC3=C2N=C2SC(C)=NN2C3c2cc(OC)c(OC)c(OC)c2)cc(OC)c1OC (centres undefined) | 23.2% | 27.7% | 28.5% | -0.72% (active) | -13.9% (active) | 91.9% | 81% | 39.9% | 34.5% | 19.2% | 4.69% (active) | 6.05% (active) | -39.6% (active) | 24.2% | 9.86% (active) | 5.96% (active) | -21.6% (active) | 49.3% | 10.6% | –
COc1cc(C2C=C(C)N=C3SC(C)=NN32)cc(OC)c1OC (centres undefined) | 94.8% | 107% | 116% | 95.9% | 114% | 90.9% | 89.8% | 103% | 105% | 96.3% | 108% | 107% | 111% | 114% | 105% | 111% | 114% | 106% | 102% | –
COc1ccc(/C=C/C(=O)c2cc(OC)c(OC)c(OC)c2)cc1OCc1cn(Cc2ccc(F)cc2)nn1 | 103% | 76.8% | 33.6% | 4.52% (active) | 95.8% | 55.9% | 26.4% | 29.7% | 49.3% | – | 59.3% | 7.36% (active) | 81.8% | 72.2% | 79.3% | 68.4% | 6.59% (active) | 98.3% | 87.7% | 92.1%
O=C(O)c1cccc([N+](=O)[O-])c1/C=C/c1ccccc1 | 102% | 96.9% | 90.5% | 92.6% | 103% | 112% | 116% | 104% | 98.1% | 98.9% | 105% | – | 109% | 103% | 97.7% | 95.4% | 107% | 117% | 101% | 90.4%
NC(N)=NC(N)=Nc1ccccc1-c1ccccc1 | 100% | 111% | 105% | 115% | 105% | 109% | 106% | 105% | 106% | – | 114% | 104% | 116% | 112% | 113% | 113% | 110% | – | 108% | 110%
CCn1cc(C(=O)O)c(=O)c2cc(F)c(N3CCN(S(=O)(=O)c4cccc5ccccc45)CC3)cc21 | 0.0593% (active) | 21.9% | -14.5% (active) | 15.1% | 8.04% (active) | -8.49% (active) | -33.9% (active) | 3.78% (active) | 24.3% | – | 18.9% | 15.4% | 23.9% | 29% | 16.4% | 7.68% (active) | 17.4% | 14% | 17.9% | -16% (active)
c1ccc([P+](CCC[P+](c2ccccc2)(c2ccccc2)c2ccccc2)(c2ccccc2)c2ccccc2)cc1 | 89% | 101% | 79.5% | 75.3% | 77.6% | 20.1% | 43.1% | 86.9% | 92.5% | – | 86.7% | 23.2% | 93.7% | 104% | 69.2% | 73.4% | 88% | 37% | 80.9% | 65.6%
COc1cccc2nc(Nc3ccc(NC(=O)c4ccc5ncccc5c4)cc3)ccc12 | 92.8% | 97.5% | 81.4% | 91.9% | 84.8% | 111% | 99.9% | 78.1% | 42.7% | – | 89.6% | 60.1% | 68.3% | 30% | 82.8% | 6.41% (active) | 48.1% | – | 92.6% | 70.2%
O=C(Nc1ccc(I)cc1)c1cc([N+](=O)[O-])ccc1O | 8.5% (active) | 45.9% | 29.7% | 23.8% | 33.7% | -6.55% (active) | -1.54% (active) | 44.1% | 39.6% | – | 51.4% | 18.7% | 16.2% | 7.47% (active) | 39.4% | 33.7% | 20.4% | – | 31.3% | -2.87% (active)
COc1ccc(/C=C/C(=O)c2cccc(B(O)O)c2)cc1O | 61.9% | 91.5% | 64% | 40.5% | 13.8% | 41.4% | 43.9% | 41.7% | 59.1% | 98.3% | -10% (active) | 8.39% (active) | 48.2% | 41.5% | 47.8% | 87.4% | 0.0331% (active) | 75% | 70.6% | –
CC(=O)Nc1ccc(S(=O)(=O)NC(CCC(=O)Nc2ccc(Cl)cc2)C(=O)O)cc1 (centres undefined) | 97.3% | 96.8% | 96.9% | 92.2% | 105% | 113% | 97.1% | 93.8% | 107% | 97.8% | 102% | 77.4% | 95% | 108% | 102% | 98.8% | 99.2% | 98% | 99.2% | –
CN(C)c1ccc(C2CC(c3ccccc3)=NN2/C=C2\SC(=O)NC2=O)cc1 (centres undefined) | 88.7% | 90.4% | 87.4% | 94.5% | 67.2% | 91.5% | 90% | 70.1% | 90.5% | – | 57.7% | 100% | 93.3% | 96.5% | 90.9% | 98% | 76% | 115% | 93.7% | 89%
COc1cc(-c2cc(/C=C3\CCCCC3=O)[nH]n2)cc(OC)c1OC | 95.5% | 94.6% | 95.3% | 99.3% | 104% | 86.4% | 76.9% | 95.1% | 98.1% | – | 95.4% | 79.4% | 94.6% | 96.1% | 96.8% | 96.4% | 103% | 95% | 101% | 101%
COC(=O)[C@H]1[C@H](OC)[C@@H](OC(=O)/C=C/c2ccncc2)CC2CN3CCc4c([nH]c5cc(OC)ccc45)[C@@H]3C[C@@H]21 (some centres undefined) | 97% | 73.7% | 78.4% | 78.5% | 92.5% | 1.2% (active) | 72% | 82.9% | 83.5% | 79.2% | 80% | 57.3% | 62.2% | 72.7% | 80.3% | 90.4% | 91% | 62.3% | 78.4% | –
CCC(=O)Oc1cc(/C=C/C(=O)O[C@H]2C[C@H]3CN4CCc5c([nH]c6cc(OC)ccc56)[C@@H]4C[C@@H]3[C@@H](C(=O)OC)[C@@H]2OC)ccc1OC | 86.7% | 67% | 122% | 89% | 93.5% | -1.22% (active) | 84% | 80.5% | 70.3% | 69.5% | 82.9% | 39.7% | 49.7% | 57.9% | 74.8% | 106% | 84.6% | 74.9% | 82.5% | –
